# Results reported in PubChem BioAssay (NCATS).
# Where “and” joins values, the source holds several entries; their conditions need not be identical. Equal entries are not always repeated. Results filed as inconclusive are left out. Where a call stands in place of a potency, no number is given. Calls of active or inactive are those of the source. Unless noted, the call rests on the fitted dose curve.
# Assays:
# [1] = target: Alpha-galactosidase (Coffea arabica) (UniProt Q42656); assay: Counterscreen for Glucocerebrosidase Inhibitors: qHTS Assay for Coffee Bean alpha-Galactosidase at pH 4.5 (AID 957; active means well fitted curve in the direction sought with a large enough effect; an effect the other way counts as inactive or inconclusive)
# Chain of Alpha-galactosidase (Coffea arabica) (Q42656 whole entry, looked up): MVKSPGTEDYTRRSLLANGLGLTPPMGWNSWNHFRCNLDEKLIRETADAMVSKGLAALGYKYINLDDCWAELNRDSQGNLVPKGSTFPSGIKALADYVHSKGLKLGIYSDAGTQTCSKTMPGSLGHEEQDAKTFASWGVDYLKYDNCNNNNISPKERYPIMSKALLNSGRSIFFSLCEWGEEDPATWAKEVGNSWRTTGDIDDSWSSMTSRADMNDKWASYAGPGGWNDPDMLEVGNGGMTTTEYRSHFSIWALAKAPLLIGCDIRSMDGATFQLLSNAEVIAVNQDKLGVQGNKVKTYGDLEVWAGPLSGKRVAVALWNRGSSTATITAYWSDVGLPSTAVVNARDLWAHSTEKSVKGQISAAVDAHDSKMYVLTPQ
# How it was run: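 Fluorogenic read-out: 4-methylumbelliferone at Ex 365/Em 440 nm after NaOH/glycine stop (pH 10). Enzyme 2 nM, 4-MU-alpha-galactoside 80 uM, citrate buffer pH 4.5, 20 min RT; normalized to no-enzyme and enzyme controls.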
# [2] = target: Alpha-galactosidase (Coffea arabica) (UniProt Q42656); assay: Counterscreen for Glucocerebrosidase Inhibitors: qHTS Assay for Coffee Bean alpha-Galactosidase at pH 5.9 (AID 998; active means well fitted curve in the direction sought with a large enough effect; an effect the other way counts as inactive or inconclusive)
# How it was run: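 Enzyme 2 nM + cpd (0.7 nM–77 uM titration) + 4-MU-alpha-Gal 80 uM, pH 5.9 citrate/Tween-20, RT 20 min, NaOH/glycine stop pH 10, fluor 365/440. Normalized to no-enzyme and full-activity controls; Hill-fit AC50.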
# [3] = Validation screen for inhibitors of Lassa infection (AID 463096)
# [4] = Inducers of the Endoplasmic Reticulum Stress Response (ERSR) in human glioma: Validation (AID 504836; active means well fitted curve in the direction sought with a large enough effect; an effect the other way counts as inactive or inconclusive)
# How it was run: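 Stably transfected U87-MG glioma cells carrying a GRP78-based luciferase sensor; 16 h compound incubation. Luminescence end-point read 10 min after Bright-Glo addition at room temperature.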
# [5] = qHTS for Inhibitors of the Functional Ribonucleoprotein Complex (vRNP) of Lassa (LASV) Arenavirus: LASV Primary Screen - GLuc reporter signal (AID 1347082; calls by dose curve; tested in HEK293 reporter line; further: nearly all actives have a fitted effect of over 60% in size)
# [6] = qHTS for Inhibitors of the Functional Ribonucleoprotein Complex (vRNP) of Lassa (LASV) Arenavirus: Viability assay - alamar blue signal for LASV Primary Screen (AID 1347083; calls by dose curve; tested in HEK293 reporter line; further: nearly all actives have a fitted effect of over 80% in size)
# [7] = qHTS for Inhibitors of the Functional Ribonucleoprotein Complex (vRNP) of Lymphocytic Choriomeningitis Arenaviruses (LCMV): Viability assay - alamar blue signal for LCMV Primary Screen (AID 1347085; calls by dose curve; tested in HEK293 reporter line; further: nearly all actives have a fitted effect of over 80% in size)
# [8] = target: Nucleoprotein (Lymphocytic choriomeningitis virus (strain Armstrong)) (UniProt P09992); assay: qHTS for Inhibitors of the Functional Ribonucleoprotein Complex (vRNP) of Lymphocytic Choriomeningitis Arenaviruses (LCMV): LCMV Primary Screen - GLuc reporter signal (AID 1347086); further: nearly all actives have a fitted effect of over 70% in size
# Chain of Nucleoprotein (Lymphocytic choriomeningitis virus (strain Armstrong)) (P09992 whole entry, looked up): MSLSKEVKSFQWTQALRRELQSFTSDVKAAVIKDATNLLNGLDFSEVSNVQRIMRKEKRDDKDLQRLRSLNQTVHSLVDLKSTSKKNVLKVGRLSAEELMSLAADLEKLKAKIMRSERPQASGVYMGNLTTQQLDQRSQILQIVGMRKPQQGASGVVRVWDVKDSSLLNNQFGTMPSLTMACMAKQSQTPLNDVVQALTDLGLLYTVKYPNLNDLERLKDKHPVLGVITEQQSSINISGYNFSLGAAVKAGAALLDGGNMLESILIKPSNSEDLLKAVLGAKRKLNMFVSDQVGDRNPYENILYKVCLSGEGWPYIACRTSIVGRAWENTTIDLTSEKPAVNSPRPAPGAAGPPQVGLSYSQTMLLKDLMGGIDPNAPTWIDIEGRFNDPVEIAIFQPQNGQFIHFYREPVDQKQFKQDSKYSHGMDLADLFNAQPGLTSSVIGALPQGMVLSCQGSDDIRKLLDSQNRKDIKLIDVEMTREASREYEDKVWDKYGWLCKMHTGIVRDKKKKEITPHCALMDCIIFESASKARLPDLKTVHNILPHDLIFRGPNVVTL
# [9] = qHTS for inhibitors of Rabies Virus screened against the NCATS CANVASS Library (AID 1347402)
# [10] = tested on: Zika virus NS2B-NS3 protease; assay: Primary screen GU AMC qHTS for Zika virus inhibitors (AID 1347154; active means well fitted curve in the direction sought with a large enough effect; an effect the other way counts as inactive or inconclusive; further: nearly all actives have a fitted effect of over 70% in size)
# How it was run: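 Unlinked Zika NS2B hydrophilic domain–NS3 protease complex at 25 nM in 10 mM Tris-HCl pH 8.0, 0.01% Tween 20, with an AMC peptide substrate. Fluorescence change (340/450 nm) over 15 min at room temperature, normalized to controls, fitted to 4-parameter Hill.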
# [11] = Primary qHTS for small molecule stabilizers of the endoplasmic reticulum resident proteome: Secreted ER Calcium Modulated Protein (SERCaMP) assay (AID 1508630; active means well fitted curve in the direction sought with a large enough effect; an effect the other way counts as inactive or inconclusive)
# How it was run: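 The SH-SY5Y reporter protocol was run at 3 concentrations up to 38.3 uM (primary) or 11 concentrations (follow-up): 16 h compound, 100 nM thapsigargin for 4 h, then extracellular luciferase luminescence.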
# [12] = Primary qHTS for inhibitors of SARS-S pseudo-typed particle cell entry (AID 1479145); further: nearly all actives have a fitted effect of over 45% in size
# [13] = Primary qHTS for Huh7 cytotoxicity: counterscreen for inhibitors of MERS-S pseudotyped particle cell entry (AID 1479147); conditions: outcome: dose series up to 57.1 µM unless noted
# [14] = Primary qHTS for inhibitors of MERS-S pseudo-typed particle cell entry (AID 1479149); further: nearly all actives have a fitted effect of over 60% in size
# [15] = Primary qHTS for Vero E6 cytotoxicity: counterscreen for inhibitors of SARS-S pseudo-typed particle cell entry (AID 1479150); conditions: outcome: dose series up to 57.1 µM unless noted
# [16] = Cytotoxicity counterscreen for inhibitors of SARS-CoV-2 cell entry (AID 1645845); further: nearly all actives have a fitted effect of over 50% in size
# How it was run: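 Counterscreen run in the same HEK293-ACE2 line as the pseudotyped-particle entry assay, without particles. Viability after 48 h at 37 C was read as ATP luminescence, scaled between cell-containing and cell-free wells.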
# [17] = Primary qHTS to identify inhibitors of SARS-CoV-2 cell entry (AID 1645846); conditions: activity change, negative = inhibition: at 57.1 µM (top of the series) unless noted; further: nearly all actives have a fitted effect of over 45% in size
# How it was run: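 Data are normalized to wells receiving SARS-CoV-2-S pseudoparticles and those given bald particles. Entry signal was luciferase luminescence in stable hACE2 Expi293F cells, 48 hr post-infection, after 1 hr compound pretreatment.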
# [18] = qHTS Assay for Lipid Storage Modulators (AID 1519); conditions: Drosophila S3 cells, BODIPY lipid droplet/cell ratio, laser cytometry, cells loaded with oleic acid
# How it was run: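 Cells seeded at 5,000 per well were treated with compounds over a concentration series and loaded with oleic acid (400 uM, as added). Lipid droplet fluorescence (488 nm excitation, 500-530 nm channel) was read by laser-scanning cytometry and normalized to 20 uM Triacsin C.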
# [19] = Confirmatory qHTS to identify inhibitors of SARS-CoV-2 cell entry (AID 1645844); further: potency means the concentration at half of the fitted maximal effect; nearly all actives have a fitted effect of over 45% in size
# How it was run: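 HEK293-ACE2, overnight seeding; cpd 1 h, 37C/5% CO2; + SARS-CoV-2-S MLV PP (Wuhan-Hu-1, ΔC19); 48 h; Bright-Glo luminescence. Data normalised to S PP and bald PP wells.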
# [20] = VSVG counterscreen qHTS to identify inhibitors of SARS-CoV-2 cell entry (AID 1645847); further: potency means the concentration at half of the fitted maximal effect; nearly all actives have a fitted effect of over 65% in size
# How it was run: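 Counterscreen using VSV-G (not spike) pseudotyped MLV particles on ACE2-expressing Expi293F cells after 1 h compound preincubation; infection ran 48 h at 37 °C. Data normalized to VSV-G PP and bald-PP wells.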
smiles,measurement,setting,value
CC(=O)NCCc1c[nH]c2ccc(O)cc12,outcome,[1],inactive
same,outcome,[2],inactive
same,Potency,[3],inactive
same,outcome,[4],inactive
same,Potency,[5],inactive
same,Potency,[6],inactive
same,Potency,[7],inactive
same,Potency,[8],inactive
same,outcome,[9],inactive
Cn1cccc1-c1cccnc1,Potency,[5],inactive
same,Potency,[6],inactive
same,Potency,[7],inactive
same,Potency,[8],inactive
same,Potency,[10],inactive
same,Potency,[11],inactive
COc1ccc(CCN)cc1,Potency,[5],inactive
same,Potency,[6],inactive
same,Potency,[7],inactive
same,Potency,[8],inactive
same,Potency,[10],inactive
same,Potency,[11],inactive
CNCC(N)C(=O)O (stereo not drawn),Potency,[5],inactive
same,Potency,[6],inactive
same,Potency,[7],inactive
same,Potency,[8],inactive
same,Potency,[10],inactive
NC[C@H]1O[C@H](O[C@H]2[C@@H](O)[C@@H](O[C@H]3O[C@H](CO)[C@@H](O)[C@H](N)[C@@H]3O)[C@H](N)C[C@@H]2N)[C@H](N)C[C@H]1O,Potency,[5],inactive
same,Potency,[6],inactive
same,Potency,[7],inactive
same,Potency,[8],inactive
same,"activity change, negative = inhibition",[12],-1.32% [at 11.4 µM] (inactive)
same,outcome,[13],inactive [at 11.4 µM]
same,outcome,[14],inactive [at 11.4 µM]
same,outcome,[15],inactive [at 11.4 µM]
same,outcome,[16],inactive [at 11.3 µM]
same,"activity change, negative = inhibition",[17],-15.5% [at 11.3 µM]
CC(=O)OCC1=C(C(=O)[O-])N2C(=O)[C@@H](NC(=O)CCC[C@@H](N)C(=O)[O-])[C@H]2SC1.[Zn+2],Potency,[3],inactive
same,Potency,[5],inactive
same,Potency,[6],inactive
same,Potency,[7],inactive
same,Potency,[8],inactive
CN1CCCCC1c1cccnc1 (stereo not drawn),Potency,[5],inactive
same,Potency,[6],inactive
same,Potency,[7],inactive
same,Potency,[8],inactive
same,Potency,[10],inactive
same,Potency,[11],inactive
CC(C)[N+]1(C)[C@@H]2CC[C@H]1CC(OC(=O)C(CO)c1ccccc1)C2 (stereo partly drawn),Potency,[5],inactive
same,Potency,[6],inactive
same,Potency,[7],inactive
same,Potency,[8],inactive
same,Potency,[12],inactive
same,outcome,[13],inactive
same,Potency,[14],inactive
same,outcome,[15],inactive
same,Potency,[16],inactive
same,"activity change, negative = inhibition",[17],2.78%
CC(/C=C/C=C(\C)C(=O)O[C@@H]1O[C@H](CO[C@@H]2O[C@H](CO)[C@@H](O)[C@H](O)[C@H]2O)[C@@H](O)[C@H](O)[C@H]1O)=C\C=C\C=C(C)\C=C\C=C(/C)C(=O)O[C@@H]1O[C@H](CO[C@@H]2O[C@H](CO)[C@@H](O)[C@H](O)[C@H]2O)[C@@H](O)[C@H](O)[C@H]1O,Potency,[5],inactive
same,Potency,[6],inactive
same,Potency,[7],inactive
same,Potency,[8],inactive
same,Potency,[12],inactive
same,outcome,[13],inactive
same,Potency,[14],inactive
same,outcome,[15],inactive
same,Potency,[16],inactive
same,"activity change, negative = inhibition",[17],-12.5%
COc1cc2oc3ccccc3c(=O)c2cc1OC,Potency,[5],inactive
same,Potency,[6],inactive
same,Potency,[7],inactive
same,Potency,[8],inactive
same,outcome,[9],inactive
COc1cc(C)c(C=CC(C)=CC=CC(C)=CC(=O)O)c(C)c1C,Potency,[5],inactive
same,Potency,[6],inactive
same,Potency,[7],inactive
same,Potency,[8],inactive
same,Potency,[12],inactive
same,outcome,[13],inactive
same,Potency,[14],inactive
same,outcome,[15],inactive
same,Potency,[16],inactive
same,Potency,[17],inactive
c1cncc([C@@H]2CCCCN2)c1,"activity change, negative = inhibition",[18]; at 25.7 µM (top of the series),-0.77% (inactive)
same,"activity change, negative = inhibition",[18]; at 57.5 µM (top of the series),-0.69% (inactive)
same,max response,[18]; measured here: cell count channel max response,-8.06% and -15.1%
same,max response,[18]; measured here: lipid channel max response,-8.76% and -13.6%
same,Potency,[5],inactive
same,Potency,[6],inactive
same,Potency,[7],inactive
same,Potency,[8],inactive
same,Potency,[10],inactive
COc1cc2c(c(OC)c1OC)-c1c(cc3c(c1OC)OCO3)C[C@H](C)[C@@](C)(O)C2,Potency,[5],inactive
same,Potency,[6],inactive
same,Potency,[7],inactive
same,Potency,[8],inactive
same,Potency,[12],inactive
same,outcome,[13],inactive
same,Potency,[14],inactive
same,outcome,[15],inactive
same,Potency,[16],inactive
CCC1CCC(=O)O1 (stereo not drawn),Potency,[5],inactive
same,Potency,[6],inactive
same,Potency,[7],inactive
same,Potency,[8],inactive
O=C(O)Cc1c[nH]c2ccc(O)cc12,outcome,[1],inactive
same,outcome,[2],inactive
same,Potency,[3],inactive
same,outcome,[4],inactive
same,Potency,[5],inactive
same,Potency,[6],inactive
same,Potency,[7],inactive
same,Potency,[8],inactive
same,outcome,[9],inactive
Cc1cc(O)c2c(c1)O[C@@]1(C)CC[C@H]3C(C)(C)CCCC34CO[C@@H]2[C@H]41 (stereo partly drawn),Potency,[5],inactive
same,Potency,[6],inactive
same,Potency,[7],inactive
same,Potency,[8],inactive
same,Potency,[12],inactive
same,outcome,[13],inactive
same,Potency,[14],inactive
same,outcome,[15],inactive
same,Potency,[16],inactive
same,"activity change, negative = inhibition",[17],-25.2%
CO[C@H]1C(=O)[C@]2(C)[C@@H](OC)C[C@H]3OC[C@@]3(OC(C)=O)[C@H]2[C@H](OC(=O)c2ccccc2)[C@]2(O)C[C@H](OC(=O)[C@H](O)[C@@H](NC(=O)OC(C)(C)C)c3ccccc3)C(C)=C1C2(C)C,Potency,[5],inactive
same,Potency,[6],inactive
same,Potency,[7],inactive
same,Potency,[8],inactive
same,Potency,[12],inactive
same,outcome,[13],inactive
same,Potency,[14],inactive
same,outcome,[15],inactive
same,Potency,[19],48.2 nM (active)
same,Potency,[16],inactive
same,"activity change, negative = inhibition",[17],-81.7%
same,Potency,[20],136 nM (active)
O=C1CCC(C(=O)O)N1 (stereo not drawn),Potency,[5],inactive
same,Potency,[6],inactive
same,Potency,[7],inactive
same,Potency,[8],inactive
same,Potency,[12],inactive
same,outcome,[13],inactive
same,Potency,[14],inactive
same,outcome,[15],inactive
same,Potency,[16],inactive
same,"activity change, negative = inhibition",[17],-17.5%
CC(CC=O)CCCC(C)(C)O (stereo not drawn),Potency,[5],inactive
same,Potency,[6],inactive
same,Potency,[7],inactive
same,Potency,[8],inactive
same,Potency,[12],inactive
same,outcome,[13],inactive
same,Potency,[14],inactive
same,outcome,[15],inactive
same,Potency,[16],inactive
same,"activity change, negative = inhibition",[17],-11.7%
N[C@@H](Cc1ccc(O)c(O)c1)C(=O)O,outcome,[1],inactive
same,outcome,[2],inactive
same,outcome,[4],inactive
same,Potency,[5],inactive
same,Potency,[6],inactive
same,Potency,[7],inactive
same,Potency,[8],inactive
same,outcome,[12],inactive [at 0.573 µM]
same,outcome,[13],inactive [at 0.573 µM]
same,"activity change, negative = inhibition",[14],3.84% [at 0.573 µM] (inactive)
same,outcome,[15],inactive [at 0.573 µM]
same,Potency,[19],3830 nM (active)
same,Potency,[16],inactive
same,"activity change, negative = inhibition",[17],-25.4%
same,outcome,[17],inactive [at 0.702 µM]
same,Potency,[20],429 nM (active)
O=c1cc(-c2ccccc2)oc2cc(O)c(O)c(O)c12,Potency,[5],inactive
same,Potency,[6],inactive
same,Potency,[7],inactive
same,Potency,[8],inactive
same,outcome,[9],inactive
same,Potency,[16],inactive
same,Potency,[17],inactive
